According to PubChem BioAssay (Tox21):
Inconclusive results are not listed. The source made the active and inactive calls. Unless noted, the call rests on the fitted dose curve; in most records, active means well fitted curve in the direction sought with a large enough effect in the repeat runs; inconclusive means weak or mixed curves; inactive means no such curve, though single readings can be large; an effect the other way counts as inactive or inconclusive.

Columns and labels:
[1] = qHTS assay to identify small molecule antagonists of the thyroid receptor (TR) signaling pathway - cell viability counter screen (AID 743064); conditions: GH3.TRE-Luc viability, CellTiter-Fluor, 24 h; series mostly up to 70.3 µM; further: nearly all actives have a fitted effect of over 50% in size; further: potency means the concentration at half of the fitted maximal effect
How it was run: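 In-well cytotoxicity read by CellTiter-Fluor (30 min, 37 C) following 23.5 h exposure of GH3 cells bearing a TRE-luciferase sensor. Compounds were added alongside 1 nM (final) T3 to drive TR transactivation.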

[2] = qHTS assay to identify small molecule antagonists of the thyroid receptor (TR) signaling pathway (AID 743065); conditions: GH3.TRE-Luc, T3-stimulated luciferase inhibition, 23.5 h; series mostly up to 70.3 µM; further: nearly all actives have a fitted effect of over 55% in size; further: potency means the concentration at half of the fitted maximal effect
How it was run: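 GH3.TRE-Luc rat pituitary cells carrying two TR response elements driving luciferase were plated for 4 h, given compound plus 1 nM T3 (final), and incubated 23.5 h at 37 C. ONE-Glo luminescence measured reporter inhibition; CellTiter-Fluor fluorescence tracked cytotoxicity.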

[3] = biological target: Estrogen receptor (Homo sapiens) (UniProt P03372); assay: qHTS assay to identify small molecule antagonists of the estrogen receptor alpha (ER-alpha) signaling pathway (AID 743069; active means well fitted curve in the direction sought with a large enough effect in the signal ratio in the repeat runs, not every such curve was filed as active; the % refers to the signal ratio); conditions: HEK293 ER-alpha-UAS-bla, beta-lactamase ratio, antagonist mode; series mostly up to 69.4 µM
Estrogen receptor (Homo sapiens), sequence (P03372 whole entry, looked up): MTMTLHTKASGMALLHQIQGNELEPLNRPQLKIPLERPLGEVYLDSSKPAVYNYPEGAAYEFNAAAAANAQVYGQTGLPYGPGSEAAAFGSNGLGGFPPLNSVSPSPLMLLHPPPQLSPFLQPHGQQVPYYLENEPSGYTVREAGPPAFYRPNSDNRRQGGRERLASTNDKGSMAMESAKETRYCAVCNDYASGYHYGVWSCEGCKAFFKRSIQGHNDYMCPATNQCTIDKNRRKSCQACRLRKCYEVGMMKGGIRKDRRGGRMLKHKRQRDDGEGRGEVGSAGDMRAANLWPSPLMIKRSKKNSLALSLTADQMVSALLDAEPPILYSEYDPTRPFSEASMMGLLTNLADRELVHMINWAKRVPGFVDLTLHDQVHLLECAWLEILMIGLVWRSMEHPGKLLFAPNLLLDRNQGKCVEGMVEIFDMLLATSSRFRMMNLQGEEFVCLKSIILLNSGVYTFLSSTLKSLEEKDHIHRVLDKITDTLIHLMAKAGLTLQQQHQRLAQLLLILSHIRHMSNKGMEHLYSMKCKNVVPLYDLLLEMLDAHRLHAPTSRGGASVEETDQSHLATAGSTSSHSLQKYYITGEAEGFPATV
How it was run: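 Screening used a UAS-driven beta-lactamase reporter integrated into HEK293 cells expressing ER-alpha, stimulated with 17beta-estradiol alongside test compounds over 18 hr at 37C; signal came from LiveBLAzer B/G FRET fluorescence.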

[4] = qHTS assay to identify small molecule antagonists of the estrogen receptor alpha (ER-alpha) signaling pathway - cell viability counter screen (AID 743074; calls by dose curve; further: nearly all actives have a fitted effect of over 45% in size; further: potency means the concentration at half of the fitted maximal effect); conditions: ERalpha-bla HEK293 viability, CellTiter-Glo luminescence, 18 h; series mostly up to 69.4 µM
[5] = biological target: Estrogen receptor (Homo sapiens) (UniProt P03372); assay: qHTS assay to identify small molecule agonists of the estrogen receptor alpha (ER-alpha) signaling pathway (AID 743075; calls by dose curve); conditions: HEK293 ER-alpha-UAS-bla, beta-lactamase FRET ratio, 18 h; series mostly up to 70.1 µM
[6] = biological target: Estrogen receptor (Homo sapiens) (UniProt P03372); assay: qHTS assay to identify small molecule agonists of the estrogen receptor alpha (ER-alpha) signaling pathway using the BG1 cell line (AID 743079); conditions: BG1Luc4E2 cells, ERE-luciferase agonist, 22 h; series mostly up to 70.3 µM; further: nearly all actives have a fitted effect of over 20% in size
[7] = qHTS assay to identify small molecule antagonists of the estrogen receptor alpha (ER-alpha) signaling pathway using the BG1 cell line (AID 743080; calls by dose curve;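 further: BG1 cells stimulated with 17beta-estradiol alongside compound; nearly all actives have a fitted effect of over 25% in size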); conditions: BG1Luc4E2 ERE-luciferase antagonist mode, luminescence; series mostly up to 70.3 µM
How it was run: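 Readout is ONE-Glo luminescence, taken 30 min at room temperature after reagent addition, preceded by a CellTiter-Fluor viability read; BG1-Luc-4E2 cells had received compound and 17beta-estradiol for 21.5 h at 37 C.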

[8] = qHTS assay to identify small molecule antagonists of the estrogen receptor alpha (ER-alpha) signaling pathway using the BG1 cell line - cell viability counter screen (AID 743081); conditions: BG1Luc4E2 viability, CellTiter-Fluor, 22 h; series mostly up to 70.3 µM;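 further: compound given together with 17beta-estradiol as the ER stimulus; nearly all actives have a fitted effect of over 45% in size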
Aromatase (Homo sapiens) = Aromatase (Homo sapiens) (UniProt P11511); assay: qHTS assay to identify aromatase inhibitors (AID 743083); conditions: MCF-7 aro ERE, testosterone-driven ERE luciferase, 24 h; series mostly up to 70.3 µM; further: nearly all actives have a fitted effect of over 55% in size
Aromatase (Homo sapiens), sequence (P11511 whole entry, looked up): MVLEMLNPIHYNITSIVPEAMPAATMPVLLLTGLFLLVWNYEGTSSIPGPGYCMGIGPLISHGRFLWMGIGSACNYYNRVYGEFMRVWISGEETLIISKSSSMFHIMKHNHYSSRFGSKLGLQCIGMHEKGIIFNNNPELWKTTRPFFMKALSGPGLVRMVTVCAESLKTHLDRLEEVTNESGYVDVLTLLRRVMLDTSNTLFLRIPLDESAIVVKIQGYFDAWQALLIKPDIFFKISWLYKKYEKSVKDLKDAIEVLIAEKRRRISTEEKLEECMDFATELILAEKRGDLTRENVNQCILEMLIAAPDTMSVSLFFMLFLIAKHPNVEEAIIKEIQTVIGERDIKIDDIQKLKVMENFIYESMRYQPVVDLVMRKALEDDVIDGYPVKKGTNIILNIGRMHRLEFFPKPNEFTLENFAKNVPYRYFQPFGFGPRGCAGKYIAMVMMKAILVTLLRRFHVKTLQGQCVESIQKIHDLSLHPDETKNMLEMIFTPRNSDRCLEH

[9] = tested on: thyroid hormone receptor (rat, GH3 cells); assay: qHTS assay to identify small molecule agonists of the thyroid receptor (TR) signaling pathway (AID 743066; calls by dose curve; further: potency means the concentration at half of the fitted maximal effect); conditions: GH3.TRE-Luc cells, TR agonist luciferase, 24 h; series mostly up to 83.9 µM

Measured: Potency

O=P(O)(OCc1ccccc1)OCc1ccccc1
not listed: [9]
inactive: all other assays above

CNCCCN1c2ccccc2CCc2ccccc21
active: [1] 8.04 µM | [2] 12.7 µM
not listed: [9]
inactive: all other assays above

CCC(C)O (configuration not stated)
inactive: [1] | [2] | [9] | [8]

O=C(NCCO[N+](=O)[O-])c1cccnc1
inactive: [1] | [2] | [9] | [4] | [8] | Aromatase (Homo sapiens)

NC(=O)C(c1ccccc1)(c1ccccc1)[C@@H]1CCN(CCc2ccc3c(c2)CCO3)C1
active: [1] 6.68 µM | [2] 26.6 µM
not listed: [9]
inactive: all other assays above

CCCCc1nc2cccnc2n1Cc1ccc(-c2ccccc2-c2nnn[nH]2)cc1
active: [1] 54.5 µM
not listed: [3] | [4]
inactive: all other assays above

Nc1cc(C(=O)O)c(O)c(S(=O)(=O)O)c1
inactive: [1] | [2] | [9] | [4] | [8] | Aromatase (Homo sapiens)

O=C(O)c1nc(Cl)c(Cl)c(Cl)c1Cl
inactive: [1] | [9] | [4] | [8]

Nc1ccccc1S(=O)(=O)c1ccccc1
inactive: [1] | [9] | [4] | [8]

CCOC(=O)COC(=O)c1cc(Oc2ccc(C(F)(F)F)cc2Cl)ccc1[N+](=O)[O-]
inactive: [1] | [9] | [4] | [8]

Nc1c(CC(=O)O)cccc1C(=O)c1ccc(Br)cc1
not listed: [2]
inactive: all other assays above

CCC(C)c1cc(C(C)(C)C)c(O)c(C(C)(C)C)c1 (configuration not stated)
active: [9] 10.7 µM
inactive: [1] | [4] | [8]

CCCCCCCCCCCCN1CCCCCC1=O
inactive: [1] | [9] | [8]
active: [4] 43.6 µM

CN1CCC(=C2c3ccccc3Sc3ccccc32)CC1
inactive: [6]
active: [1] 5.96 µM | [2] 8.41 µM

C[C@@H]1C[C@H]2O[C@@]3(O[C@@H]2C(C)(C)O)[C@H](O)[C@@]2(C)[C@@H]4CC[C@H]5C(C)(C)[C@@H](O[C@@H]6OC[C@@H](O)[C@H](O)[C@H]6O)CC[C@@]56C[C@@]46CC[C@]2(C)[C@@H]13
not listed: [2]
inactive: all other assays above
